Screening data: PubChem BioAssay, National Center for Advancing Translational Sciences (NCATS)
ALOX12 inh = inhibitors of human 12S-lipoxygenase ALOX12 | P18054 | purified 12hLO, xylenol orange hydroperoxide absorbance | Potency, µM (doses to about 108 µM), without a hit: top-dose activity change, negative = inhibition, hits mostly inhibitors | actives 1.1% (n = 580,000) | AID 1671190
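Hydroperoxide product was detected by ferrous iron/xylenol orange as the 573 to 405 nm absorbance ratio. Arachidonic acid at 40 uM (final) was turned over for 30 min at room temperature by 150 nM human 12hLO, pH 7.0 Hepes buffer, after 15 min compound preincubation.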
PLK1 PBD block = blocks phosphopeptide binding to human PLK1 polo-box domain | P53350 | Plk1 PBD binding of FITC phosphopeptide, fluorescence polarization | Potency, µM, inactives show max response, negative = inhibition, hits mostly inhibitors | actives 2.8% (n = 360,000) | AID 720504; note: series mostly up to about 57 µM; nearly all actives have a fitted effect of over 65% in size
GCN5L2 inh = blocks human GCN5L2 histone acetyltransferase; AID 504327; actives 0.21% (n = 390,000); GCN5L2 HAT assay, ThioGlo1 CoA-SH fluorescence; Potency, µM (doses to about 58.9 µM), without a hit: top-dose activity change, negative = inhibition, hits mostly inhibitors; Q92830
Target sequence (Q92830 whole entry, looked up): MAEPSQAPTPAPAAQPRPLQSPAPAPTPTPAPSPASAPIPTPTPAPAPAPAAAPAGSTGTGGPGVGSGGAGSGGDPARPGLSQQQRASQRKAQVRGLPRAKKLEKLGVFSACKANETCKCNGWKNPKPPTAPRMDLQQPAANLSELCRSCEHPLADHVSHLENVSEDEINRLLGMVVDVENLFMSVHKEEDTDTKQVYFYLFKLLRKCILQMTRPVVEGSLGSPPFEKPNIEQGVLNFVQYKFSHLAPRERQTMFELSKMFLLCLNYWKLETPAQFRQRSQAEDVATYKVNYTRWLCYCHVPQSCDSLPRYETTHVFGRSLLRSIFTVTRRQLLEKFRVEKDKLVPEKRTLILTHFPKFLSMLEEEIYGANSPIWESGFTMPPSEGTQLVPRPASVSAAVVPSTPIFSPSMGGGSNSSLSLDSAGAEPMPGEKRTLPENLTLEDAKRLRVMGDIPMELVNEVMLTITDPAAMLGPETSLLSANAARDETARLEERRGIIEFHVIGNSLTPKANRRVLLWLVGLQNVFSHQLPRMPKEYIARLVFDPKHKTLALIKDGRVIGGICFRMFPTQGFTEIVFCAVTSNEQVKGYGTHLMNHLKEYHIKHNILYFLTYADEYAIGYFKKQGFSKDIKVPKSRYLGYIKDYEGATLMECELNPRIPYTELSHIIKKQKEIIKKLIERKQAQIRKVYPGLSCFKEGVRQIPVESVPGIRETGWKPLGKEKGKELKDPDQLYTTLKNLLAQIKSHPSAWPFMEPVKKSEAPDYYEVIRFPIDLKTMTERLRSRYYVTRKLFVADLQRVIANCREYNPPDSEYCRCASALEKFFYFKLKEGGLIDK
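GCN5L2 (20 nM) in 50mM HEPES pH 7.5, 0.1mM EDTA, 0.01% Tween-20 preincubated 15 min with compounds at room temperature. Reaction started with H3(1-25) 75uM, acetyl-CoA 70uM, ThioGlo1 50uM; CoA-thiol fluorescence (Ex340/Em540) read at 0 and 20 min.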
VDR inh = blocks the human vitamin D receptor | VDR-SRC2-3 peptide fluorescence polarization, 2 h | P11473 | actives 0.93% (n = 400,000) | AID 504847 | Potency, µM, without a hit: max response, negative = inhibition, usual class: inhibitors
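After 23 nl compound addition and a short centrifugation, plates sat for 2 hours at ambient temperature; polarization of fluorescence then indicated loss of VDR binding to peptide SRC2-3.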
An asterisk follows results filed as active; ? = inconclusive; nt = not tested or not shown; ! = a repeat was not active; [ ] = remark or other dose. This is a sample that favours compounds with a hit; in the whole collection about 3% have one here. Calls come from the whole dose curve; as a rule, active = well fitted curve in the direction sought with a large enough effect; inconclusive = small, poorly fitted or top-dose-only effect, or another doubt; inactive = no such curve, though single readings can be large; an effect the other way counts as inactive or inconclusive. % is set by controls: 0 for no effect and ±100 for the full control effect; potency is the fitted concentration of half-maximal effect.

SMILES	ALOX12 inh	PLK1 PBD block	GCN5L2 inh	VDR inh
COc1cc(/C=C2\C(=O)NC(=O)N(CCc3ccc(F)cc3)C2=O)ccc1O	?	0.75µM*	-2%	?
C/C(=N\NC(N)=O)c1c(O)n(C)c(=O)n(C)c1=O	5%	30µM*	-8%	-10%
CCN(CC)C(=O)c1ccc(NC(=O)Cn2nc(C)c3ccccc3c2=O)cc1	-5%	3%	2%	-23%
COc1cc2c(cc1OCc1ccccc1)NC(=O)C21CCN(c2nc(C)cnc2C)CC1	1%	nt	nt	nt
COc1cc2c(cc1OCc1ccc(Cl)cc1)N(Cc1ccccc1)CC21CCN(C(C)=O)CC1	32µM*	nt	nt	nt
Cc1ccccc1-n1c(O)c(/C=C2/C(c3ccccc3)=Nc3ccccc32)c(=O)[nH]c1=O	-23%	6.7µM*	-5%	89µM*
Cc1noc(-c2ccc(N3CC4CC(C3)c3cccc(=O)n3C4)nc2)n1 (centres undefined)	4%	nt	nt	nt
COC(=O)C1=C(c2ccc(F)cc2OCc2ccccc2)C[C@@H]2CC[C@H]1N2C(=O)NCc1cccc(F)c1	1%	21µM*	-14%	?
CC(=O)[C@H]1CCC2C3CC[C@H]4C[C@@H](O)CC[C@]4(C)C3CC[C@@]21C (some centres undefined)	-11%	2%	0%	-7%
N#CC(C#N)=Cc1ccc(O)c(O)c1	25µM*!	-6%	-16%	50µM*
Cn1nc(-c2ccccc2)cc1[C@H]1CN2CC[C@H]1C[C@@H]2CNC(=O)N1CCOCC1	30%[176 µM]	nt	nt	nt
CC(=O)N1CCCSC1=Nc1ccccc1	10%	-1%	4%	-29%
Brc1ccccc1	7%	-13%	-25%	-12%
Cc1cccc(-n2c(O)c(/C=C3/C(c4ccccc4)=Nc4ccccc43)c(=O)[nH]c2=O)c1	-23%	13µM*	-5%	89µM*
Cn1cccc1/C=C1/C(=O)NC(=O)N(Cc2ccc(F)cc2)C1=O	?	?	-25%	-15%
O=C(Nc1ccc(Oc2ccc(Cl)cc2)c(Cl)c1)c1cc(I)cc(I)c1O	?	?	25µM*	?
COc1ccc(CCN(C)Cc2ccncc2)cc1OC	?	-7%	-3%	-5%
CCOC(=S)SSC(=S)OCC	nt	nt	?	50µM*
CN1CCc2cc(O)cc3c2[C@H]1Cc1ccc(O)c(O)c1-3	?	-10%	-12%	4.5µM*!
CN(CCc1ccccn1)C[C@H]1CN2CC[C@H]1C[C@@H]2CNC(=O)c1ccc(C(F)(F)F)cc1	64%	nt	nt	nt
c1ccc(CNCCc2c[nH]c3ccccc23)cc1	?	-1%	-1%	-18%
CCN1C(=O)C(=C2C=C(C)OC(C)=C2)C(=O)N(CC)C1=S	-7%	0%	-10%	12%
CC[N+](C)(CC)CCCCOc1ccc2c(c1)C(=O)c1cc(OCCCC[N+](C)(CC)CC)ccc1-2	?	11µM*	?	-16%
COc1ccc(CCN(C)Cc2cc(C(C)(C)C)c(O)c(C(C)(C)C)c2)cc1OC	7.9µM*	nt	nt	nt
Cc1cccc(-n2c(/C=C/c3ccco3)nc3ccccc3c2=O)c1	25µM*	nt	nt	nt
SMILES	ALOX12 inh	PLK1 PBD block	GCN5L2 inh	VDR inh
Cc1cccc(N2C(=O)NC(=O)/C(=C\c3cc(C)n(-c4sc5c(c4C#N)CCCC5)c3C)C2=O)c1C	?	0.75µM*	-8%	16µM*
CC(C)(C)c1cc2c(c(C(C)(C)C)c1)Oc1cc(C#N)c(C#N)cc1O2	9%	nt	nt	nt
CCC(=O)c1cn(Cc2ccccc2)c2ccccc12	11%	-1%	11%	11%
CN1CCCCC12Cc1ccccc1CN(C(=O)Cc1ccccc1)C2 (centres undefined)	10%[6.33 µM]	nt	nt	nt
Cn1cccc1/C=C1/C(=O)NC(=O)N(Cc2ccccc2)C1=O	-20%	?	-11%	?
O=C(C[C@@H]1NCCC[C@@H]1O)Cn1cnc2ccccc2c1=O	7%	nt	nt	nt
O=C1OC(c2cc(I)c(O)c(I)c2)(c2cc(I)c(O)c(I)c2)c2ccccc21	10µM*	nt	8.9µM*	20µM*
COc1ccc(OC)c(-n2c(O)c(C=Nc3c(C)n(C)n(-c4ccccc4)c3=O)c(=O)[nH]c2=O)c1	-3%	-9%	-2%	13%
Cn1cc(C=C2C(=O)NC(=O)NC2=O)c2ccccc21	0%	24µM*	-21%	-7%
CN1CCN2C(=O)N(C3CCOCC3)C[C@H]2C1	-4%[176 µM]	nt	nt	nt
O=C1CO[C@H]2CN(Cc3ncc[nH]3)C[C@H]2N1Cc1ccccn1	114%[176 µM]	nt	nt	nt
COCCNC(=O)Cn1cc(C(=O)c2ccccc2F)c2ccccc21	-6%	30µM*	-16%	?
Cc1cccc(-n2c(O)c(/C=C/C=Nc3ccccc3)c(=O)[nH]c2=O)c1	-22%	51%	-8%	9%
N#Cc1cccc(-c2ccc3n(c2=O)C[C@H]2C[C@@H]3CN(C(=O)CSCC(=O)O)C2)c1	8%[176 µM]	nt	nt	nt
COc1cc(/C=N/NP(=S)(c2ccccc2)c2ccccc2)ccc1O	0%	?	-16%	-7%
O=C(COc1ccc(S(=O)(=O)N2CCOCC2)cc1)N1CCN(Cc2ccc3c(c2)OCO3)CC1	-28%	-4%	-3%[0.501 µM]	1%
COc1ccc(-c2c(C(F)(F)F)oc3cc(OC(=O)N(C)C)ccc3c2=O)cc1	-18%	nt	nt	nt
CCCCN1C(=O)/C(=C/C=C/c2ccco2)C(=O)NC1=S	6.3µM*	1.1µM*	-21%	?
CCCCn1c(C)c(C(=O)OCC)c2cc(OC)ccc21	8%	nt	nt	nt
O=c1[nH]c(=S)[nH]c(O)c1N=Nc1cc(S(=O)(=O)Nc2ccc(Cl)cc2)ccc1Cl	?	30µM*	-29%	27%
Cn1cnc([N+](=O)[O-])c1Sc1ccc([N+](=O)[O-])cc1	?	11µM*	-7%	-28%
COC1C(OC(=O)c2ccc(C)[nH]2)C(O)C(Oc2ccc3c(O)c(NC(=O)c4ccc(O)c(CC=C(C)C)c4)c(=O)oc3c2Cl)OC1(C)C (centres undefined)	40µM*	-6%	?	10%
Cc1oc(-c2cccs2)nc1CC(=O)N1CCN(CC(=O)N2CCCCC2)CC1	8%	nt	nt	nt
O=C1NC(=O)C(=CCc2ccccc2)C(=O)N1	-12%	0%	nt	?
CN(C)P(=NC(=S)c1cccn1C)(N(C)C)N(C)C	40µM*	?	nt	-1%
SMILES	ALOX12 inh	PLK1 PBD block	GCN5L2 inh	VDR inh
CCOP(=O)(Nc1ccc2c(c1)C(=NNC(N)=S)c1ccccc1-2)OCC	22µM*	27µM*	nt	?
COc1ccc(-c2cc([C@H]3CN4CC[C@H]3C[C@@H]4CNC(=O)c3ccc(C)cc3)n(C)n2)cc1	-18%	nt	nt	nt
COc1ccc2c(c1)NP(=S)(Oc1ccccc1)N2 (centres undefined)	-14%	15µM*	-5%	?
CCNC(=O)NC(=O)COC(=O)c1cn(C)c2ccccc12	42%	nt	nt	nt
NS(=O)(=O)c1ccc(-c2ccc(C=C3C(=O)NC(=S)NC3=O)o2)cc1	?	nt	-9%	nt
Cc1ncc2c(n1)C[C@@H]1CC[C@H]2N1C(=O)c1ccccc1F	10%	nt	nt	nt
CCCCCCCC/C=C\CCCCCCCC(=O)OC[C@@H](COP(O)(O)=S)OC	nt	nt	5µM*	18µM*
Cc1cc(C(=O)CS(=O)c2ccc(F)cc2)cc(C)c1OC(=O)N(C)C (centres undefined)	-8%	12µM*	-4%	-27%
ClC1=C(Cl)C(Cl)(C2(Cl)C(Cl)=C(Cl)C(Cl)=C2Cl)C(Cl)=C1Cl	nt	nt	?	3.2µM*
